Measurements: PubChem BioAssay AID463195 (Sanford-Burnham Center for Chemical Genomics, 2010)
In all, about 330,000 compounds went through this assay and about 4,600 (1.4%) were called active. For the sample, actives were picked, then their nearest neighbours and some compounds at random. Values without a mark were called inactive.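 The calls were made as follows: active = inhibition of 40% or more at the single tested concentration; inactive = the rest.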

assay: growth inhibitors of isogenic TIM10 control yeast, primary screen, counter-screen for tim10-1 yeast inhibitor project, luminescence, uHTS (AID 463195);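 also: wild-type TIM10 isogenic control strain grown at permissive 25 °C; 0% = DMSO yeast wells and 100% = minimal medium wells without yeast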; details: S. cerevisiae TIM10 strain growth, BacTiter-Glo luminescence, 24 h; at 10 µM; active compounds read high

SMILES	inhibition
CC(C)(C)N(CC#CCC(O)(c1ccccc1)C1CCCC1)CCO (stereo not given)	0.266%
N/C(=N/O)c1cccn1Cc1ccccc1[N+](=O)[O-]	-10.5%
O=S(=O)(c1ccccc1)N1CCc2ccccc21	2.66%
Cc1ccc(C(C)C)cc1OCC(=O)Nc1ccccc1N1CCCC1	-2.85%
COC(=O)c1ccc(COc2cc([N+](=O)[O-])cc3cccnc23)cc1	-32.2%
Cc1cccc(NC(=S)NCCN(C2CCCCC2)C2CCCC2)c1	11.8%
COc1cc(NC(=O)c2ccc3c(c2)OCO3)ccc1NC(=O)c1cccs1	11%
Cc1nc(NNC(=O)c2ccccc2)cc(-c2ccccc2)n1	10.7%
CCCCN(CC)CCCNC(=O)c1ccc(CSc2nc3ccncc3[nH]2)cc1	-7.87%
COc1ccc(N2C(=O)CC(Sc3n[nH]c(-c4ccc(C)cc4)n3)C2=O)cc1 (stereo not given)	54% (active)
O=C(NC1(C(F)(F)F)NC(=O)N(C2CCCCC2)C1=O)c1ccco1 (stereo not given)	-5.03%
CCN(CC)P(=O)(/C(Cl)=C\Nc1c(C)n(C)n(-c2ccccc2)c1=O)N(CC)CC	2.07%
OCC1(Cc2ccccc2C(F)(F)F)CCN(Cc2cccc3cnccc23)CC1	-41.2%
Cn1c(-c2sc3cc(C(F)(F)F)cnc3c2-c2ccccc2)n[nH]c1=S	-3.83%
Cc1nc2cc(C(F)(F)F)ccc2n1CCNc1nc(-c2cc(Cl)c(N)c(Cl)c2)cs1	3.25%
COc1ccc2ccn(C)c2c1	-5.57%
CCCc1[nH]nc2c1C(c1ccc(OC(=O)c3ccco3)cc1)C(C#N)=C(N)O2 (stereo not given)	3.44%
COc1ccc(OC)c2sc(NC(=O)C3COc4ccccc4O3)nc12 (stereo not given)	43.3% (active)
CC(=O)c1cccc(NC(=S)N2CCN(S(C)(=O)=O)CC2)c1	13%
COc1ccc(C)cc1NC(=O)C(Sc1ccccc1)c1ccccc1 (stereo not given)	2.49%
O=Cc1c(Nc2ccccc2Cl)nc2ccccn2c1=O	4.5%
COc1cccc(OCc2cc(C(=O)N3CCN(C(=O)c4ccco4)CC3)no2)c1	97.6% (active)
NS(=O)(=O)c1ccc(CCNC(=S)Nc2ccc(S(N)(=O)=O)cc2)cc1	1.03%

SMILES	inhibition
CCOC(=O)c1ccc(N2C(=O)CC(N3CCC(C(=O)OCC)CC3)C2=O)cc1 (stereo not given)	41.3% (active)
CCOC(=O)NC(=O)/C(C#N)=C\c1ccccc1	15.6%
Cc1cc(N/N=C\c2ccc(Br)cc2)nc(-n2nc(C)cc2C)n1	28.7%
Oc1c(Cl)cc(Cl)cc1/C=N/c1ncn[nH]1	23.9%
COc1ccc(NC(=O)C/C(C)=N/NC(=O)c2cnccn2)cc1Cl	3.17%
CSc1ccccc1-c1nnc(-c2ccc(Cl)cc2)o1	8.43%
C=CCC(CC=C)(C(N)=O)c1ccccc1	1.01%
O=C1C2C3C=CC(C4CC34)C2C(=O)N1c1nccs1 (stereo not given)	-2.66%
COc1ccc(CN2CCCC(C(=O)N3CCCCC3)C2)cc1 (stereo not given)	-13%
COc1nc(NC2CCCCC2)nc(N2CCCCCC2)n1	40% (active)
O=[N+]([O-])c1ccc2c(c1)Nc1nc3ccccc3nc1N2	79.8% (active)
COc1ccc(Nc2nc(N)nc(CSC(=S)N3CCC(C)CC3)n2)cc1	44.5% (active)
CCN(CC)CC(=O)c1c[nH]c2ccc(OC)cc12	-7.94%
O=C(OCC(=O)c1c[nH]c2ccccc12)c1cccc(O)c1	5.38%
Cc1ccc(-c2nc(COC(=O)c3c(C)noc3C)cs2)cc1	1.5%
CCOc1cc(-c2cc(-c3ccc(NC(C)=O)cc3)nc(N)c2C#N)ccc1O	-6.1%
COc1cc(/C=N/NC(=O)c2ccccc2)ccc1OS(=O)(=O)c1ccccc1	43.1% (active)
COc1ccc(C2=NS(=O)(=O)N(C)C(C(=O)NC(C)c3ccccc3)=C2)cc1 (stereo not given)	-4.03%
CCc1sc(C(=O)N2CCN(CC(=O)Nc3cccc(F)c3)CC2)cc1C	60.2% (active)
CS(=O)(=O)N(CC(=O)N1CCOCC1)c1ccc2c3c(cccc13)CC2	8.14%
COc1ccc2c(c1)cc1n2CCN=C1NN	76.6% (active)
O=C(Nc1ccccc1)c1ccc(NC(=O)c2cccs2)cc1	-10.3%
O=C(Nc1ccc(Cl)cc1)OCc1cc(-c2ccccc2)on1	6.71%

SMILES	inhibition
COc1ccc(S(=O)(=O)N2CCN(C(C)C(=O)Nc3ccc(C(C)C)cc3)CC2)cc1 (stereo not given)	44.9% (active)
COc1ccc([N+](=O)[O-])cc1-c1nc2ccccc2nc1-c1ccccc1	12.2%
Cc1cc(SCc2c(F)cccc2Cl)nc(=O)[nH]1	9.07%
O=c1c(/C=N/O)coc2ccc(Cl)cc12	-3.79%
CCc1ccc(C(=O)NN=C2CCCCCC2)s1	-0.295%
NC(=O)C(Cc1ccccc1)NC(=O)C12CC3CC(CC(C3)C1)C2 (stereo not given)	16.3%
CCN(CC)CCNC(=O)c1sc2ncn(CC(=O)Nc3ccc(C)c(Cl)c3)c(=O)c2c1C	-10.3%
COC(=O)c1ccc(CNC(=O)c2ccc(S(=O)(=O)N3CCCCCC3)cc2)cc1	-4.47%
N#CC1(C#N)C(C(=O)C23CC4CC(CC(C4)C2)C3)C12CCOCC2 (stereo not given)	44.3% (active)
Cc1nn(Cc2ccccc2)c(C)c1C(=O)N1CCN(CC(=O)Nc2ccccc2Cl)CC1	16.3%
CC(=O)N/C(=C\c1ccc(F)cc1)C(=O)NC(Cc1ccccc1)C(=O)O (stereo not given)	-0.026%
Cc1ccc(SCC(=O)NNC(=O)c2ccc(S(C)(=O)=O)cc2)cc1	2.08%
CCOC(=O)C1=C(C)NC(=O)N(C(C)=O)C1c1ccc(Cl)cc1 (stereo not given)	29.2%
CC(=O)N1CCN(CC(=O)Nc2ccc(C)c(F)c2)CC1	-1.66%
COCCNc1nc(-n2nc(C)cc2C)nc2sc3c(c12)CCCC3	26.3%
COc1ccccc1CNC(=O)C1CCN(C(=O)[C@@H]2Cc3ccccc3CN2)CC1	6.93%
O=C(NCc1ccco1)c1cc2sccc2n1Cc1ccc(F)cc1	46.4% (active)
CC1=NNC(=O)C1Cc1c(Cl)cccc1Cl (stereo not given)	13.4%
O=C(OCc1cc2ccccc2[nH]c1=O)c1cccnc1	-6.32%
COc1ccc2c(c1)c(C(=O)N/N=C/c1cccs1)c(C)n2C	24%
COc1ccc(CS(=O)/C(Cl)=C(/Cl)C(=O)Nc2ccc(OC)nc2)cc1 (stereo not given)	88.3% (active)
O=C(Nc1ccc2c(c1)OCCO2)C1CCCN(c2ncccn2)C1 (stereo not given)	-4.49%
O=C(Nc1ccc2c(c1)CCC2)c1ccc(Br)s1	61.4% (active)

SMILES	inhibition
COc1ccc(NC(=S)NCCN2CCC(C)CC2)cc1	4.83%
CC1CC(C)(C)NC(=S)N1CCC(=O)N1CCN(Cc2ccccc2)CC1 (stereo not given)	-2.23%
COc1ccc(Oc2coc3cc(OC(=O)c4cncc(Br)c4)ccc3c2=O)cc1	22.3%
Cc1csc(NC(=S)Nc2cccc(Cl)c2)n1	45.7% (active)
COc1ccc(CNC(=O)CCn2cccc2)cc1	-5.68%
CCC(C)(C)NC(=O)CN(Cc1cccs1)C(=O)CNS(=O)(=O)c1ccc(F)cc1	3.15%
CC1CCN(C(=O)c2cc3nc(C4CC4)cc(C(F)(F)F)n3n2)CC1	16.4%
CN(C)CCN(C(=O)C1CCCCC1)c1nc2cc3c(cc2s1)OCO3	11.6%
O=C(CSc1ccc(-c2ccco2)nn1)Nc1cccc(F)c1	6.71%
Cn1ccnc1SCC(=O)Nc1ccc2c(c1)OCCO2	8.81%
COc1cccc(N(C(=O)c2ccn[nH]2)C2(C(=O)Nc3c(C)cccc3C)CCCCC2)c1	17.6%
O=C(/C=C/c1cccs1)c1cc(Cl)ccc1OC(=O)N1CCOCC1	52.9% (active)
COc1ccc(CN2CCNC(=O)C2CC(=O)N(C)Cc2ccccn2)cc1OC (stereo not given)	10.2%
Cc1cc(C)cc(NC(=S)NCCc2c[nH]c3ccccc23)c1	40.6% (active)
Cc1cc(C)c2nc(-c3cccnc3)cc(C(=O)Nc3ccc(S(=O)(=O)Nc4onc(C)c4C)cc3)c2c1	-10%
Cc1onc(NC(=O)c2ccc([N+](=O)[O-])o2)c1Br	46.6% (active)
C=CCSc1nnc(N2C(=O)C(O)=C(C(=O)c3ccco3)C2c2ccc(F)cc2)s1 (stereo not given)	1.92%
COc1ccc(-c2nnc(SCC(=O)NC3CCCCC3)o2)cc1OC	3.73%
O=C(NCCN1C(=O)S/C(=C\c2cccnc2)C1=O)c1ccc(S(=O)(=O)N2CCCC2)cc1	2.86%
CCCCn1c(N)c(N(CCC(C)C)C(=O)c2ccc([N+](=O)[O-])o2)c(=O)[nH]c1=O	-3.66%
Cc1ccc2[nH]c3c(=O)n(CC(=O)NCCc4ccc(Cl)cc4)ncc3c2c1	-0.819%
